Among the data in ChEMBL document CHEMBL3433997, “St. Jude Leishmania screening dataset” (2016) are inhibition values, retold here.

For orientation: inhibition means the change of the read-out against control, counted positive when it falls.

Holding throughout (format): functional
In test [1] the target is Solute carrier family 2, facilitated glucose transporter member 1 (Homo sapiens) (UniProt P11166). Kind of test: ST_JUDE_LEISH: Cytotoxicity at 2uM final concentration against transgenic Leishmania Mexicana promastigotes LmGLUT1 that are glucose transport deficient and complemented with the human glucose transporter GLUT1. Activity is measured by DNA content using SYBR green in vitro.

In test [2] the target is Hexose transporter 1 (Plasmodium falciparum) (UniProt O97467). Kind of test: ST_JUDE_LEISH: Cytotoxicity at 2uM final concentration against transgenic Leishmania Mexicana promastigotes LmPfHT that are glucose transport deficient and complemented with the Plasmodium falciparum hexose transporter. Activity is measured by DNA content using SYBR green in vitro.
The target in test [3] is Glucose transporter (Leishmania mexicana) (UniProt O61059). Kind of test: ST_JUDE_LEISH: Cytotoxicity at 2uM final concentration against transgenic Leishmania Mexicana promastigotes LmGT2 that are glucose transport deficient and complemented with the L. Mexicana glucose transporter 2. Activity is measured by DNA content using SYBR green in vitro.

Sequence of Solute carrier family 2, facilitated glucose transporter member 1 (Homo sapiens) (P11166 whole entry): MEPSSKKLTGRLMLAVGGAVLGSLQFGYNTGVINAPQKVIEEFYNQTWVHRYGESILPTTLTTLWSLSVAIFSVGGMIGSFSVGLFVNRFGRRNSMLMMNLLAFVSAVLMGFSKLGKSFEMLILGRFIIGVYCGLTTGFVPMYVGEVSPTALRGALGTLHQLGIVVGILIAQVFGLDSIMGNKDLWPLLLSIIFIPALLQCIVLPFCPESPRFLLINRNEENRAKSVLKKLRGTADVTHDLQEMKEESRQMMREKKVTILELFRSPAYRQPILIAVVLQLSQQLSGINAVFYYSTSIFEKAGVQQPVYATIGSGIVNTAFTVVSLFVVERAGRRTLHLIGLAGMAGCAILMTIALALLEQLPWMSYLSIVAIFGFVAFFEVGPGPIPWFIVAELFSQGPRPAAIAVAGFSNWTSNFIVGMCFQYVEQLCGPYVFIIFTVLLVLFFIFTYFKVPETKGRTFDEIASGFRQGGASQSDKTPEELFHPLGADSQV

For the compound `Fc1ccc2[nH]c(-c3cccc(-c4cccc(CNCC5CCCO5)c4)c3)nc2c1` (centres undefined), the inhibition is -0.33% in test [1], -0.14% in test [2] and -1.55% in test [3].

As for `COc1ccc2nccc(N3CCC(SCCNCc4cc5c(cn4)OCCO5)C3)c2n1` (centres undefined), the inhibition in test [1] was 0.61%; in test [2], 0.85%; in test [3], -2.04%.

Regarding `Fc1cccc(COc2ccc(Nc3ncnc4ccc(-c5nnc(C(F)(F)F)o5)cc34)cc2Cl)c1`, the inhibition was 4.63% in test [1], 4.57% in test [2] and 1.46% in test [3].

Turning to `Cc1noc(C)c1-c1cccc(CNCc2cccc(-c3csc(-c4nc5ccccc5[nH]4)c3)c2)c1`, the inhibition stood at 2.13% in test [1], 3.22% in test [2] and 1.31% in test [3].

As to `CC1CN(Cc2ccc(-c3ccc(-c4nc5cc(F)ccc5[nH]4)cc3)cc2)CC(C)O1` (centres undefined), the inhibition in test [1] was 6%; in test [2], 6.63%; in test [3] it was 3.77%.

Consider `O=C(Nc1cccc(-c2cccc(F)c2)c1)C1CCN(Cc2ccc(O)cc2)CC1`, for which the inhibition in test [1] turned out to be 2.54%; in test [2] it was 2.14%; in test [3], 2.19%.

Regarding `CCOC(=O)c1ccc(Nc2cc(Nc3ccc(C(=O)OCC)cc3)nc(C)n2)cc1`, the inhibition came out at 7.7% in test [1], 35.2% in test [2] and 3.24% in test [3].

For `O=C(Nc1ccc(Cl)cc1)c1cccc(S(=O)(=O)NC2CCN(CC3CCCCC3)CC2)c1`, the inhibition was found to be 0.8% in test [1], 1.68% in test [2] and 3.31% in test [3].

Take `Cc1nn(-c2ccccc2)c2sc(C(=O)N(CCCN(C)C)c3nc(-c4ccccc4)cs3)cc12`: the values for the inhibition in test [1], in test [2] and in test [3] were 1.15%, 3.31% and 0.07%, respectively.

`Cc1cccc2nc(-c3cccc(-c4cccc(NC(=O)CCc5c[nH]cn5)c4)c3)[nH]c12`: the inhibition in test [1] is 0.79%; in test [2], 0.27%; in test [3], 1.56%.

Take `Cc1cc(N2CCCC2)nc(Nc2ccc(NC(=O)Nc3ccccc3)cc2)n1`: the inhibition in test [1] was found to be 2.65%; in test [2] it was 2.28%; in test [3] it was 3.63%.

On to `COc1ccc(-c2cccc(NC(=O)c3ccc(C#N)cc3)c2)cc1CNC(C)C`, for which the results for the inhibition in test [1], in test [2] and in test [3] were 8.59%, 6.99% and 8.32%, respectively.

`O=C(Nc1ccccc1)Nc1ccc(-c2cccc(-c3nc4cc(C(F)(F)F)ccc4[nH]3)c2)cc1`: the inhibition in test [1] was 4.44%; in test [2], 0.5%; in test [3] it was 2.05%.

Turning to `COc1nc2c(CCN3CCC(NCc4ccc5c(c4)NC(=O)CO5)CC3)c(Cl)cnc2cc1F`, the inhibition stood at 3.07% in test [1], 0.9% in test [2] and 1.45% in test [3].

With `Cc1cc(Nc2ccccc2)nc(Nc2ccccc2)n1`, the inhibition in test [1] is 9.14%; in test [2] it was 8.33%; in test [3] it was 1.86%.

As to `CN(C)CCOc1ccc2c(c1)OC(C)(C)C=C2c1cccc2ccccc12`, the inhibition is 4.01% in test [1], 3.57% in test [2] and 3.75% in test [3].

Consider `COc1ccc2nccc([C@@H](O)CN3CCC(NCc4ccc5c(c4)oc(=S)n5C)CC3)c2c1`, for which the inhibition in test [1] was determined as 2.25%; in test [2] it was 5.5%; in test [3] it was 1.46%.

In the case of `COc1ccc(CNC(=O)c2cc3c(=O)n4ccccc4nc3n(CCc3ccccc3)c2=N)cc1`, the figures for the inhibition in test [1], in test [2] and in test [3] were 15.5%, 12% and 9.96%, respectively.

As for `COc1cc(CS(C)(=O)=O)ccc1Nc1nccc(-c2c(-c3cccc(NC(=O)c4c(F)cccc4F)c3)nn3ccccc23)n1`, the inhibition in test [1] worked out at 13.5%; in test [2], 20.7%; in test [3], 7.36%.

For the compound `Cn1cncc1C(=O)Nc1cccc(-c2ccc(-c3nc4cc(C(F)(F)F)ccc4[nH]3)cc2)c1`, the values for the inhibition in test [1], in test [2] and in test [3] were 9.17%, 6.73% and 5.1%, respectively.

For `O=C1NC(c2ccccc2)C2(CCN(CC(O)COc3cccc4ncccc34)CC2)O1` (centres undefined), the figures for the inhibition in test [1], in test [2] and in test [3] were 2.46%, 3.19% and 1.26%, respectively.

With `CN(C)S(=O)(=O)n1ccc2c3c(N)nc(N)nc3ccc21`, the values for the inhibition in test [1], in test [2] and in test [3] were 44.3%, 46.3% and 29.3%, respectively.

On to `CC(C)Oc1ccc2ccccc2c1CNCCCCCCNCc1c(OC(C)C)ccc2ccccc12`, for which the figures for the inhibition in test [1], in test [2] and in test [3] were 31.1%, -0.9% and 50.6%, respectively.

Consider `Cc1cccc(C)c1N1CCN(C2CCC(NC(=O)c3cc4ccccc4[nH]3)CC2)CC1` (centres undefined), for which the inhibition in test [1] was 1.58%; in test [2], -0.69%; in test [3], -0.14%.

For the compound `Cc1cccn2c(=O)c3cc(C(=O)NCCc4ccccc4)c(=N)n(CCCOC(C)C)c3nc12`, the inhibition in test [1] was 8.75%; in test [2], 6.64%; in test [3], 2.98%.

For `O=C1CCCN1CCCNCc1ccc(-c2cccc(-c3nc4ccccc4[nH]3)c2)cc1`, the inhibition was determined as 4.17% in test [1], 3.74% in test [2] and 4.94% in test [3].

With `Cc1cc2[nH]c(-c3ccc(C(=O)NCCCN4CCN(c5cccc(Cl)c5)CC4)s3)nc2cc1Cl`, the inhibition in test [1] came to 3.07%; in test [2] it was 3.29%; in test [3], 2.02%.

`COc1ccc(Cl)cc1N1CCN(CCCNC(=O)c2ccc(-c3nc4cc(Cl)c(C)cc4[nH]3)s2)CC1`: the results for the inhibition in test [1], in test [2] and in test [3] were 4.06%, 1.78% and 1.42%, respectively.

For `Cc1cc(N(C)CCCN2CCCCC2)nc(Nc2ccc(Cl)cc2)n1`, the inhibition in test [1] was 0.51%; in test [2], 2.38%; in test [3], 2.88%.

For the compound `Cc1cc(=NN=Cc2ccccc2F)c2cc(C(F)(F)F)ccc2[nH]1`, the inhibition is 1.67% in test [1], 3.04% in test [2] and 0.5% in test [3].

In the case of `COc1ccccc1-c1ccc(C(=O)NCC2CCCN(Cc3cccc(C(F)(F)F)c3)C2)s1` (centres undefined), the figures for the inhibition in test [1], in test [2] and in test [3] were 6.82%, 8.99% and 7.33%, respectively.

On to `O=C(/C=C/c1ccc(Cl)c(Cl)c1)N1CCC(CCN2CCC(c3c[nH]c4cc5c(cc34)OCO5)CC2)CC1`, for which the inhibition in test [1] is 0.05%; in test [2], 0.01%; in test [3] it was -0.27%.

For `O=C(N[C@@H](CC1CCCCC1)C(=O)NCCN1CCCC1)c1ccc(O)c(-c2ccc(Cl)c(Cl)c2)c1`, the inhibition in test [1] is 0.12%; in test [2], 0.41%; in test [3] it was 0.58%.

For the compound `CCOC(=O)c1ccc(N2CCN(c3cc(C)ccc3C)CC2)c(NC(=O)Nc2ccc(Cl)c(Cl)c2)c1`, the inhibition is 0.52% in test [1], 0.93% in test [2] and -0.25% in test [3].

With `Cc1nc2c(s1)c(=O)cc(CCc1cccc(F)c1F)n2CC(=O)N(Cc1ccc(-c2ccc(C(F)(F)F)cc2)cc1)C1CCN(C(C)C)CC1`, the inhibition came to 1.07% in test [1], 0.83% in test [2] and 1.78% in test [3].

Consider `CCCCCCCc1c(C)nc2c(OC)cccc2c1O`, for which the inhibition is 5.31% in test [1], 8.11% in test [2] and -0.9% in test [3].

In the case of `Cc1cccc2nc(-c3ccc(-c4ccc(NC(=O)Nc5cccc(C#N)c5)cc4)s3)[nH]c12`, the values for the inhibition in test [1], in test [2] and in test [3] were 9.25%, 6.92% and 8.07%, respectively.

In the case of `CC(=O)Nc1cccc(C(=O)Nc2ccc(-c3cccc(-c4nc5cc(F)ccc5[nH]4)c3)cc2)c1`, the values for the inhibition in test [1], in test [2] and in test [3] were 4.65%, 4.15% and 5.47%, respectively.

As to `COc1ccc2nccc(N3CCC(O)(CCNCc4ccc5c(n4)NC(=O)CS5)CC3)c2n1`, the inhibition came out at 7.13% in test [1], 8.14% in test [2] and 7.92% in test [3].

In the case of `Nc1ccc(-c2ccc3ccnc(N)c3c2)cn1`, the inhibition in test [1] was 1.94%; in test [2] it was -1.53%; in test [3], 2.84%.

Take `O=C(Nc1ccc(Cl)c(Cl)c1)N(Cc1ccccc1Br)C1CCNCC1`: the inhibition in test [1] came out at 0.5%; in test [2] it was 3.45%; in test [3], 0.68%.

`COc1ccc(CCN(C)CCCCc2ccc(NC(=O)c3cccc4c(=O)c5cc(F)ccc5sc34)cc2)cc1OC`: the inhibition in test [1] worked out at 9.78%; in test [2], 4.42%; in test [3], 2.03%.

`Nc1c2c(nc3ccc(NC(=O)CCCCCCc4ccccc4)cc13)CCCC2`: the inhibition was -2.4% in test [1], -2.24% in test [2] and -3.57% in test [3].

`CN1CCN(c2ccc(Nc3nc(N)c4ccn(C5CCC5)c4n3)cc2)CC1`: the inhibition in test [1] amounted to 4.19%; in test [2], 4.27%; in test [3], 2.97%.

`CN(C)Cc1ccc(-c2ccc3c(Nc4ccc(Oc5ccccc5)cc4)ccnc3c2)o1`: the inhibition in test [1] came to 0.83%; in test [2], 0.83%; in test [3], 2.26%.

As to `CC(=O)Nc1ccc(C(=O)Nc2cccc(-c3cccc(-c4nc5ccccc5[nH]4)c3)c2)cn1`, the inhibition in test [1] is 2.35%; in test [2] it was -0.22%; in test [3], 1.34%.

On to `CN1CCCN(Cc2ccc(-c3cccc(NC(=O)c4ccc(F)cc4)c3)cc2)CC1`, for which the inhibition in test [1] was 19.9%; in test [2] it was 13.8%; in test [3], 12.4%.

As to `Cc1cc(-c2cccc(CNC3CCN(C)CC3)c2)ccc1S(=O)(=O)NCc1ccccc1`, the inhibition in test [1] came out at 4.02%; in test [2] it was 3.65%; in test [3], 4.62%.

`CN(Cc1ccccc1)C(=O)c1nn(CCCN2CCC(N3CCCC3)CC2)cc1-c1ccc(Cl)c(Cl)c1`: the values for the inhibition in test [1], in test [2] and in test [3] were 27.6%, 13.7% and 1.65%, respectively.

In the case of `CC(C)(C)NC(=O)C(c1ccc(F)cc1)N(C(=O)c1ccc(CN2CCOCC2)o1)c1ccc(C2CCCCC2)cc1` (centres undefined), the inhibition was 2.43% in test [1], 2.31% in test [2] and 0.51% in test [3].

In the case of `c1cc(CNC2CCCC2)cc(-c2ccc(CNc3ccc4ncccc4c3)cc2)c1`, the values for the inhibition in test [1], in test [2] and in test [3] were -0.78%, 0.28% and -2.51%, respectively.

For the compound `CC(C)(C)c1ccc2nccc(Nc3cccc(O)c3)c2c1`, the inhibition in test [1] was 2.99%; in test [2] it was 2.35%; in test [3], 2.33%.

Turning to `COc1ccc(OC)c(C=NNc2nc3ccccc3[nH]2)c1`, the figures for the inhibition in test [1], in test [2] and in test [3] were 5.98%, 5.18% and 3.34%, respectively.
